# The whole screen tested about 350,000 compounds, of which about 31,000 (8.9%) were called active. Not shown: some 15% with an inconclusive outcome. Calls come from the whole dose curve; as a rule, active = well fitted inhibition curve with a large enough effect; inconclusive = small, poorly fitted or top-dose-only effect; inactive = no such curve, though single readings can be large or run the other way. The sample as a whole holds a higher share of actives than the screen did.
# Target: Histone-lysine N-methyltransferase EHMT2 (Homo sapiens) (UniProt Q96KQ7)
# Experiment: qHTS Assay for Inhibitors of Histone Lysine Methyltransferase G9a; note: nearly all actives have a fitted effect of over 75% in size
# Conditions: G9a H3K9 monomethylation, AlphaScreen, 2 h; series mostly up to 59 µM; activity, negative = inhibition: at the top concentration
# Outline: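 G9a (20 nM) preincubated 15 min RT with compounds, then 500 nM biotinylated H3K9 peptide and 20 uM SAM added; 2 h RT reaction. Monomethyl-H3K9 product detected by AlphaScreen with anti-H3K9me1 antibody, streptavidin donor and anti-rabbit IgG acceptor beads.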
# % is set by controls: 0 for no effect and ±100 for the full control effect; potency is the fitted concentration of half-maximal effect.
# Chain of Histone-lysine N-methyltransferase EHMT2 (Homo sapiens) (Q96KQ7 913-1193 limits assumed): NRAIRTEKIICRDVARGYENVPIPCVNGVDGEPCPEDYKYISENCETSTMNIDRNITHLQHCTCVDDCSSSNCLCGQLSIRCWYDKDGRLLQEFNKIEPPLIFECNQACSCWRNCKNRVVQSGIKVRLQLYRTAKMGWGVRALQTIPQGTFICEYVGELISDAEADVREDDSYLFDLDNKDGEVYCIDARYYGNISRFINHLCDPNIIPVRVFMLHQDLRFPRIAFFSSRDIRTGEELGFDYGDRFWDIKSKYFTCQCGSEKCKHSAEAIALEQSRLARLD
SMILES,"activity, negative = inhibition",Potency
COC(=O)c1ccc(C(=O)OC)c(NC(=S)N2CCN(c3ccc(F)cc3)CC2)c1,–,44.7 µM (active)
OCCn1c(-c2ccccc2)csc1=Nc1ccccc1,–,44.7 µM (active)
COc1cccc(-c2nc(CS(=O)CC(=O)NCc3ccc(F)cc3)c(C)o2)c1 (centres undefined),0.381% [at 102 µM] (inactive),–
Cc1ccc(NS(=O)(=O)c2ccc(C(=O)NCCCN3CCOCC3)cc2)cc1,-22.7% [at 102 µM] (inactive),–
COc1ccc(C[C@H](C(=O)O)N2C(=O)c3ccc(C(=O)O)cc3C2=O)cc1,8.45% [at 12.7 µM] (inactive),–
Cc1cc(C)c(NC(=O)CN2CCCCCC2)c(C)c1,41.6% [at 0.501 µM] (inactive),–
Cc1cc(Nc2cccc(C(F)(F)F)c2)nc2ccc(NC(=O)c3ccc(=O)[nH]c3)cc12,-0.704% (inactive),–
COc1cccc(N2CC(C(=O)Nc3c(C)cccc3C)CC2=O)c1 (centres undefined),5.2% (inactive),–
CCOc1ccc(-c2noc(CCC(=O)NC3CCCC3)n2)cc1OC,20.6% [at 102 µM] (inactive),–
COc1ccc(N2CCN(S(=O)(=O)c3cc4c5c(c3)C(C)C(=O)N5CCC4)CC2)cc1 (centres undefined),–,44.7 µM (active)
CCCCN(C(=O)C1=NN(c2cc(C)ccc2C)C(=O)CC1)c1c(N)n(CCC)c(=O)[nH]c1=O,-9.41% [at 12.7 µM] (inactive),–
CCOC(=O)c1ccc(NC(=O)C2CC(=O)N(c3ccc(C(C)C)cc3)C2)cc1 (centres undefined),-25.6% (inactive),–
O=C(Nc1cc(-c2ccccc2)nn1-c1ccccc1F)c1ccc([N+](=O)[O-])cc1,-22.8% [at 12.7 µM] (inactive),–
COc1cc(NC(=O)c2cc(C3CC3)nc3c2c(C)nn3-c2ccccc2)cc(OC)c1,5.19% (inactive),–
COc1cccc(NC(=O)c2ccccc2N(Cc2ccccc2)S(C)(=O)=O)c1,19.2% [at 0.501 µM] (inactive),–
CCOC(=O)c1ccc(NC(=O)c2nc(SCc3ccc(F)cc3)ncc2Cl)cc1,-19.1% (inactive),–
CCCCn1c(=O)c2oc3ccccc3c2n(CC(=O)Nc2ccccc2OC)c1=O,6.86% (inactive),–
CCc1nc2ccc(C(=O)N3CCN(c4cc(Cl)ccc4C)CC3)cc2nc1CC,9.41% (inactive),–
CCOc1ccc(-c2nonc2NC(=O)c2oc3ccc(C)cc3c2C)cc1OCC,10.3% (inactive),–
CC(=O)Nc1c2c(nn1-c1cccc(C)c1)CSC2,7.68% (inactive),–
COc1ccccc1C(=O)NC(=S)Nc1ccccc1N1CCCCC1,5.98% [at 102 µM] (inactive),–
CC(C(=O)Nc1ccc(O)c(C(=O)O)c1)N1C(=O)/C(=C/c2cccs2)SC1=S (centres undefined),–,35.5 µM (active)
COc1ccc(-c2nc(CN3CCC(C(=O)NCCN(CC(C)C)CC(C)C)CC3)c(C)o2)cc1OC,-43.1% (inactive),–
CCCN(CC1CC1)C(=S)NC(=O)c1ccccc1Br,-20% (inactive),–
O=C(NCc1cccnc1)C(=O)Nc1nc(-c2ccccc2)cs1,-6.58% (inactive),–

SMILES,"activity, negative = inhibition",Potency
CN1/C(=C\C=C2\N=C(c3ccc(F)cc3)OC2=O)C(C)(C)c2ccccc21,–,4.47 µM (active)
Cc1c(Cl)cccc1NC(=O)c1noc2c1CCCC2,8.61% (inactive),–
Cc1ccc(CSCC(=O)N(C)CC(=O)Nc2ccc(C)cc2)cc1,-0.261% [at 102 µM] (inactive),–
COc1ccccc1CCNC(=O)CN1C(=O)NC2(CCCC2)C1=O,8.45% [at 0.501 µM] (inactive),–
Cc1cc(C)c(NC(=O)CSc2nc3nccnc3c(=O)n2CCc2c[nH]c3ccccc23)c(C)c1,4.58% (inactive),–
COc1ccc(NC(=O)CCCN2C(=O)C(c3ccccc3)Oc3cccnc32)cc1 (centres undefined),-1.84% (inactive),–
Cc1ccc(-c2nc(Cn3c(=O)cc(-c4ccccc4)c4c(C)nn(C)c43)c(C)o2)cc1,9.13% (inactive),–
CC1(C)Cc2c(sc(NC(=O)C(=O)N3CCOCC3)c2C#N)CO1,–,35.5 µM (active)
C=CCC1=C/C(=C\c2c(N)n3nc(CC(=O)N4CCOCC4)sc3nc2=O)C=C(OC)C1=O,-45.8% [at 102 µM] (inactive),–
Cn1nnnc1SCCCNCc1cccc(OCc2ccc(Cl)cc2)c1,-4.08% (inactive),–
CN(C)S(=O)(=O)c1cccc(NC(=O)COC(=O)/C=C/c2cccs2)c1,6.05% [at 102 µM] (inactive),–
Cc1ccc(C)c(Cn2c(=O)n(CCC(=O)NCc3ccc4c(c3)OCO4)c(=O)c3sccc32)c1,-4.46% (inactive),–
Cc1ccccc1C(=O)NCC(c1ccco1)N1CCc2ccccc21 (centres undefined),12% [at 2.33 µM] (inactive),–
CCCNC(=O)C1CCN(c2nc3ccc(C)cc3[nH]2)CC1,-0.986% (inactive),–
CCCCn1cc(S(=O)(=O)c2ccc(OCC)cc2)c(=O)c2cc(OC)c(OC)cc21,-30.4% (inactive),–
Cc1cc(NC(=O)COC(=O)COc2ccc(Cl)cc2C)c([N+](=O)[O-])cc1C,–,8.91 µM (active)
CC1(C)CC(=O)C=C(c2ccc(Cl)c(C(F)(F)F)c2)C1,-9.47% [at 0.501 µM] (inactive),–
Cc1ccc(S(=O)(=O)n2nc(C)c(S(=O)(=O)N3CCCCCC3)c2C)cc1,6.64% (inactive),–
Cc1ccccc1CNC(=O)CCc1cn(Cc2ccccc2C)c2ccccc12,-27.4% (inactive),–
CC(C)CC(=O)NC(=S)Nc1cc(C(=O)O)ccc1Cl,10.6% (inactive),–
Cc1ccc(S(=O)(=O)N2CCOCC2)cc1C(=O)NCc1ccc(F)cc1,-8.42% (inactive),–
COc1ccc(-c2nc(SCC(=O)N3CCCC3)n[nH]2)cc1,21.1% [at 102 µM] (inactive),–
CCCCN1CC(c2nc3ccccc3n2CCCCOc2ccc(C)cc2C)CC1=O (centres undefined),-41.5% (inactive),–
COc1ccc(S(=O)(=O)N2CCOCC2)cc1NC(=O)CSc1ncnc2ccccc12,-0.39% [at 102 µM] (inactive),–
O=C1C=C(c2cc(C(F)(F)F)cc(C(F)(F)F)c2)C[C@@H](c2ccc3c(c2)OCO3)C1,10.2% [at 0.501 µM] (inactive),–

SMILES,"activity, negative = inhibition",Potency
Cc1ccc(NC(=O)CN(C)C(=O)c2cccc(S(=O)(=O)N3CCCC3)c2)cc1,-8.22% (inactive),–
CC(C)Cn1c(CCC(=O)O)ccc1-c1cccs1,–,17.8 µM (active)
COC(=O)c1[nH]c2ccccc2c1NC(=O)CN1CCCc2ccccc21,–,44.7 µM (active)
CC(=O)c1ccc(N2CCN(C3C(=O)c4ccccc4N3C(C)=O)CC2)cc1 (centres undefined),-31.2% (inactive),–
O=C(Cn1ncc2c3ccccc3n(Cc3ccccc3)c2c1=O)NC1CCCCCC1,-31.1% (inactive),–
Cn1c(=O)c2c(nc(SCC(=O)Nc3ccc(F)cc3)n2Cc2ccc(Cl)cc2)n(C)c1=O,10.3% (inactive),–
O=C(COC(=O)Cc1c[nH]c2ccccc12)NCCc1ccccc1,-36.1% [at 102 µM] (inactive),–
Cc1ccc(NC(=O)CCNC(=O)c2ccc([N+](=O)[O-])cc2)cc1S(=O)(=O)N1CCOCC1,-13.1% [at 12.7 µM] (inactive),–
COc1ccc(Nc2nc(-c3cccnc3)nc3ccccc23)cn1,–,35.5 µM (active)
CCOc1cccc2c1N[C@@H](c1ccc(C(=O)O)cc1)[C@H]1CC=C[C@@H]21,–,4.47 µM (active)
Cc1[nH]c2ccccc2c1C(c1ccccc1)c1cccs1 (centres undefined),-1.34% (inactive),–
Cc1ccc(NN=Nc2nc3c([nH]2)c(=O)n(C)c(=O)n3C)cc1,–,1.58 µM (active)
Cc1ccc(/C=C/C(=O)OCC(=O)Nc2cccnc2Cl)cc1,5.18% [at 12.7 µM] (inactive),–
CCC(C(=O)Nc1ccc(C(C)C)cc1)c1ccccc1 (centres undefined),-0.762% [at 102 µM] (inactive),–
O=C(CN1CCCCCC1)Nc1ccc(Cl)cc1F,-4.75% [at 102 µM] (inactive),–
O=[N+]([O-])c1ccc(NCCCN2CCOCC2)c(Cl)c1,20.5% [at 2.33 µM] (inactive),–
COc1ccc(CNC(=O)c2cc3c(-c4ccccc4F)nn(C)c3s2)c(OC)c1,3.86% (inactive),–
O=S(=O)(NCCc1ccccc1)c1ccccc1,-4.81% (inactive),–
CCOc1ccc2[nH]c(=O)c(CN(Cc3nnnn3Cc3ccccc3)CC3CCCO3)cc2c1 (centres undefined),-25.1% [at 102 µM] (inactive),–
Cc1ccccc1Cn1nc(C)c(NC(=O)c2cc(-c3ccc(F)cc3)on2)c1C,6.83% (inactive),–
COc1ccc(C(=O)Nc2c(Cl)cc(Cl)cc2C(=O)N2CCC(C)CC2)cc1,14.3% (inactive),–
CCCCn1c(=S)[nH]c2ccccc2c1=O,25.5% (inactive),–
CCC1=Nc2cc(C(=O)NCCCOC(C)C)ccc2Sc2ccc(C)cc21,1.84% (inactive),–
CCN1CCN(CCNC(=O)c2ccc3c(c2)NC(=O)/C(=C\c2ccc(OC)c(OC)c2)S3)CC1,4.92% [at 0.0925 µM] (inactive),–
CCOC(=O)c1cc2c(=O)n3ccccc3nc2n(Cc2ccco2)c1=NC(=O)c1ccc(F)cc1,9.03% (inactive),–

SMILES,"activity, negative = inhibition",Potency
O=C(NNC(=O)c1ccc(-n2cncn2)c([N+](=O)[O-])c1)c1ccccc1,14.9% [at 12.7 µM] (inactive),–
CCOc1ccccc1C(=O)NCC(c1ccc(N(C)C)cc1)N1CCCC1 (centres undefined),2.29% [at 12.7 µM] (inactive),–
Cc1cc2c(cc1C)N(C(=O)CN1C(=O)c3ccccc3C1=O)C(C)(C)c1ssc(=S)c1-2,–,28.2 µM (active)
COc1cc(C(=O)NNC(=O)CN2C(=O)NC3(CCCC3)C2=O)cc(OC)c1OC,-2.65% (inactive),–
N#Cc1nc(Cc2cccc3ccccc23)oc1NCc1ccc2c(c1)OCO2,–,10 µM (active)
COc1ccccc1-c1cnn2c(N3CCOCC3)cc(C)nc12,26.6% [at 102 µM] (inactive),–
O=C(CSc1ccc(-c2ccccc2)nn1)NCC1CCCO1 (centres undefined),–,44.7 µM (active)
CC(=O)Nc1ccc(S(=O)(=O)N2CCCC2C(=O)O)cc1 (centres undefined),20.3% (inactive),–
CN1C/C(=C/c2cccs2)C(=O)/C(=C\c2cccs2)C1,1.72% [at 12.7 µM] (inactive),–
CCOc1ccc2[nH]c(=O)c(C(c3nnnn3CCOC)N3CCOCC3)cc2c1 (centres undefined),8.47% [at 2.33 µM] (inactive),–
O=C(c1cc(-c2ccc(Cl)s2)nc2ccccc12)N1CCOCC1,17% [at 12.7 µM] (inactive),–
Cc1ccc(S(=O)(=O)N(C)C)cc1NC(=O)C(C)OC(=O)c1ccc2ccccc2n1 (centres undefined),10.5% [at 2.33 µM] (inactive),–
O=C(COc1cccc2ccccc12)Nc1cc(S(=O)(=O)N2CCOCC2)ccc1N1CCOCC1,-25.6% [at 102 µM] (inactive),–
COC(=O)c1ccc(NC(=O)c2cnn(-c3ccc(Cl)cc3)c2C2CCN(C(=O)OC(C)(C)C)CC2)cc1,-29.6% (inactive),–
CC(OC(=O)c1ccccc1N1C(=O)C2C3CCC(C3)C2C1=O)C(=O)c1ccccc1 (centres undefined),5.86% (inactive),–
Cc1ccc2nc(/C(C#N)=C/c3ccc(-c4ccc(C(=O)OC(C)C)cc4)o3)[nH]c2c1,-5.43% (inactive),–
O=C(NC(=S)Nc1ccc2oc(=O)ccc2c1)c1ccc(-c2cccc(Cl)c2Cl)o1,–,10 µM (active)
O=C(/C=C/c1ccccc1[N+](=O)[O-])NCC1CCCO1 (centres undefined),-4.67% (inactive),–
CC(=N\NC(=O)c1cc(Br)ccc1O)/C(=N/O)C(=O)Nc1ccccc1,1.77% [at 102 µM] (inactive),–
O=C(Nc1ccc(N2CCOCC2)cc1)c1ccc(-c2ccccc2[N+](=O)[O-])o1,–,17.8 µM (active)
O=C(CN1CCN(S(=O)(=O)/C=C/c2ccccc2)CC1)NC(=O)NCc1ccco1,–,20 µM (active)
COc1ccccc1NC(=S)N1CCN(c2ccc(F)cc2)CC1,-4.21% [at 0.501 µM] (inactive),–
COc1cccc(NC(=O)C2C(c3ccccc3)C2(Cl)Cl)c1 (centres undefined),0.796% [at 0.501 µM] (inactive),–
CCc1ccc(NC(=O)COC(=O)c2cccs2)cc1,-8.8% [at 102 µM] (inactive),–

# Source: PubChem BioAssay AID504332 (National Center for Advancing Translational Sciences (NCATS), 2011)
